Sampled rows, rich in hits. Any-hit rate of the full collection: about 0.63%.
GAA glycogen – GAA glycogen-cleavage inhibition or activation. P10253. recombinant GAA, glycogen substrate, Amplex Red glucose oxidase fluorescence. Potency, µM (series often up to 76.4 µM), inactives show at the highest dose activity change, negative = inhibition, actives largely listed as inhibitors. 300,000 compounds, 0.38% hits. AID 2100;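 note: 0% = full enzyme reaction and -100% = no-enzyme basal signal; the screen sought inhibitors and activators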
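Natural-substrate format: glycogen cleavage by 4 nM human enzyme, glucose read by Amplex Red coupling (Ex 573, Em 610 nm). Normalized to enzyme and no-enzyme controls.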
GALK inhibitor – galactokinase (human) inhibition. P51570. Purified GALK, Kinase-Glo residual ATP luminescence. Potency, µM (series often up to 57.5 µM), without a hit: top-dose activity change, negative = inhibition, hits mostly inhibitors. 270,000 compounds, 0.007% hits. AID 1868
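Compounds were pin-transferred into ATP buffer (35 uM final), then GALK plus galactose (5 nM, 100 uM final) was added. After 1 h at room temperature, Kinase-Glo Plus was added and luminescence read after 10 min.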
GAA inh – alpha-glucosidase (human) inhibition | 200,000 compounds, 0.005% hits | purified human GAA, 4-MU-alpha-glucoside fluorescence | AID 1466 | Potency, µM (titrated, usually from 76.9 µM), inactives show at the highest dose activity change, negative = inhibition, hits mostly inhibitors;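 note: plate controls were uninhibited enzyme wells for no effect and no-enzyme background for full effect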
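Activity normalized between no-enzyme (basal) and enzyme-only wells. Conditions: 4 nM human enzyme, 400 uM fluorogenic substrate, citrate/phosphate pH 5.0 with Tween-20, 20 min room temperature, compounds up to 77 uM.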
PKM2 activator – increases activity of human pyruvate kinase M2 | P14618 | purified PKM2, Kinase-Glo ATP luminescence, activation; response scale: 0% is enzyme alone, no compound | Potency, µM (doses to about 57.5 µM), for the others: at the top dose activation, hits mostly activators | 260,000 compounds, 0.34% hits | AID 1631; note: nearly all actives have a fitted effect of over 55% in size
Target sequence (P14618 whole entry, looked up): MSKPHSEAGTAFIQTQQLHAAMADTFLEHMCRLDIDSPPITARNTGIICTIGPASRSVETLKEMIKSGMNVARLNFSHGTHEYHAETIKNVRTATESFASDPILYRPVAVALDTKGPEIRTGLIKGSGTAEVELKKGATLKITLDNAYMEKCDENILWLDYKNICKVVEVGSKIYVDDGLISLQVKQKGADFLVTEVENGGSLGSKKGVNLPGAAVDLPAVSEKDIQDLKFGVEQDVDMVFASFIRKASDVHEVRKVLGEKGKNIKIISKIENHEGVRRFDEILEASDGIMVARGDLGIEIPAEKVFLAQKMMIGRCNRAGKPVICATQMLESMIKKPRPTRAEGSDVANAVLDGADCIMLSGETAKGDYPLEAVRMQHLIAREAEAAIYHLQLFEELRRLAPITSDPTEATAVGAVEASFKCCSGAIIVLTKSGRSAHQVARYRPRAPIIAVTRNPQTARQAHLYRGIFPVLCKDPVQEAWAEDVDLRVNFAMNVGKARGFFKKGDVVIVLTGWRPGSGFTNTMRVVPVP
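Purified hPK-M2 (>95% pure) converted ADP (0.1 mM final) to ATP with 0.5 mM PEP in 50 mM imidazole pH7.2, KCl, MgCl2, Tween 20, BSA; 1 h at room temperature. ATP detected by Kinase-Glo luminescence.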
aGlu spleen mod – lysosomal alpha-glucosidase (human) modulation. P10253. human spleen homogenate, 4-MU-alpha-glucoside fluorescence. Potency, µM (highest dose often 79.9 µM), without a hit: top-dose activity change, negative = inhibition, actives largely listed as inhibitors. 240,000 compounds, 0.006% hits;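 note: 0% = enzyme with vehicle and -100% = no enzyme basal signal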
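Enzyme source: human spleen homogenate, 1 ug/well. Buffer 50 mM citric acid/K phosphate pH 5.0, 0.01% Tween-20. 4-MU-alpha-glucoside 1 mM; 37 C x 40 min; NaOH/glycine stop; fluorescence.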
* hit, by the source's call; [ ] = dose if it differs, or a comment. Calls come from the whole dose curve; as a rule, active = well fitted curve in the direction sought with a large enough effect; inconclusive = small, poorly fitted or top-dose-only effect, or another doubt; inactive = no such curve, though single readings can be large; an effect the other way counts as inactive or inconclusive. Unless noted, % is set by controls: 0 for no effect and ±100 for the full control effect; potency is the fitted concentration of half-maximal effect.

For COc1ccc2[nH]c(C(=O)O)c(NS(=O)(=O)c3ccc(Cl)s3)c2c1 the results were GAA glycogen 9.9µM*, GALK inhibitor 2%, GAA inh 7%, PKM2 activator -5% and aGlu spleen mod 7%.
Screening CCc1sc(C(C2C(=O)CC(C)(C)CC2=O)C2C(=O)CC(C)(C)CC2=O)cc1[N+](=O)[O-] returned GAA glycogen -12%, GALK inhibitor 2%, GAA inh 8%, PKM2 activator 22µM* and aGlu spleen mod 5%.
For CCN(CC)c1ccc(NC(=O)CSc2nnc(C)c(=O)[nH]2)cc1 the results were GAA glycogen 25µM*.
Cc1nc(Sc2nnnn2C)c2c3c(sc2n1)CCC3 was read as GAA glycogen -11%, GALK inhibitor 0%, GAA inh -1%, PKM2 activator 2% and aGlu spleen mod 6%.
Screening Oc1ccc(Nc2ccnc3cc(Cl)ccc23)cc1 returned GAA glycogen 13µM*, GALK inhibitor 6%, PKM2 activator -7% and aGlu spleen mod -10%.
Screening Nc1nnc(SCC(=O)c2ccc3c(c2)NC(=O)CO3)s1 returned GAA glycogen -13%, GALK inhibitor 1%, GAA inh 2%, PKM2 activator 28µM* and aGlu spleen mod 2%.
Cc1ccc(Cl)cc1N1CCN(C(=O)c2cn(C)c3ccc(S(=O)(=O)N4CCC(C)CC4)cc3c2=O)CC1 was read as GAA glycogen 18%[76.3 µM].
`COc1cccc(Cn2c(-c3nonc3NC(C)=O)nc3ccccc32)c1` gave GAA glycogen 3%[76.3 µM].
O=C(Nc1nc2n(n1)C(c1ccc(F)cc1)C=C(c1ccc(Cl)cc1)N2)c1ccc([N+](=O)[O-])cc1 (centres undefined) was read as GAA glycogen 12%[76.3 µM].
O=C1OC(N2C(=O)CC[C@H]2C(=O)Nc2ccc3c(c2)OCO3)c2ccccc21 (some centres undefined) was read as GAA glycogen 32µM* and PKM2 activator 2%.
For C=CCn1c(SCc2nc3ccccc3c(=O)[nH]2)nc2scc(C3CC3)c2c1=O the results were GAA glycogen 10%, GAA inh 2%, PKM2 activator 3.5µM* and aGlu spleen mod 7%.
Screening Fc1ccc(Nc2c(-c3c[nH]c4ccccc34)nc3ccccn23)cc1 returned GAA glycogen 14µM*.
Screening COc1ccc(C2C3=C(CC(c4ccco4)CC3=O)Nc3ccccc3N2C(C)=O)cc1 (centres undefined) returned GAA glycogen -3%, GALK inhibitor 0%, GAA inh -5%, PKM2 activator 0% and aGlu spleen mod -4%.
For COC(=O)c1cccc(-n2c(CCC(=O)O)ccc2-c2ccc(OC)cc2)c1 the results were GAA glycogen 15%[76.3 µM].
Cn1c(SCC(=O)c2ccccc2F)nnc1C1CC1 was read as GAA glycogen -3%, GALK inhibitor 0%, GAA inh -16%, PKM2 activator 32µM* and aGlu spleen mod -3%.
For Cc1cc2[nH]c(=O)c(=O)[nH]c2cc1S(=O)(=O)Nc1ccccc1F the results were GAA glycogen -3%[76.3 µM] and PKM2 activator 10µM*.
For O=C(NC(=S)NNC(=O)c1cccs1)c1ccco1 the results were GAA glycogen 28µM*, GAA inh -6%, PKM2 activator -13% and aGlu spleen mod -18%.
Cc1ccc(Cn2c(C(=O)O)c(CNCc3ccc(OC(C)C)cc3)c3ccc(C)cc32)cc1 was read as GAA glycogen -15%[76.3 µM].
Screening O=C(CSc1nc(-c2ccccc2)no1)N1CCCCC1 returned GAA glycogen -4%[76.3 µM].
Cc1ccc(S(=O)(=O)c2cn(C)c3cc(N4CCCCCC4)c(F)cc3c2=O)cc1 was read as GAA glycogen 4%[76.3 µM].
Screening Nc1cc(C(=O)O)ccc1Nc1ccc(F)c(F)c1 returned GAA glycogen 12µM*, GALK inhibitor 0%, GAA inh -6%, PKM2 activator 4% and aGlu spleen mod 3%.
`CCOC(=O)c1c(/N=C/c2ccccc2O)sc2c1CCC2` gave GAA glycogen 18µM*, GALK inhibitor 0%, GAA inh 4%, PKM2 activator 17% and aGlu spleen mod 0%.
`Cc1cccc(CSc2cn(CC(=O)N3CCCC3)c3ccccc23)c1` gave GAA glycogen 4%[76.3 µM].
Cc1ccc(N2CCN(C(=O)C3CCN(c4ncnc5c4nc4n5CCCCC4)CC3)CC2)c(C)c1 was read as GAA glycogen 13%[76.3 µM].
Screening Cc1nc2nncn2c(NCc2ccc(Cl)cc2)c1C returned GAA glycogen 2%[76.3 µM].
Screening COC(=O)c1[nH]c2ccc(Cl)cc2c1NC(=O)Oc1ccccc1 returned GAA glycogen 25µM*, GALK inhibitor -1%, GAA inh 9%, PKM2 activator -1% and aGlu spleen mod 0%.
`Cc1ccc2nc(-c3ccc(O)cc3)c(Nc3ccc4c(c3)OCCO4)n2c1` gave GAA glycogen 14µM*, GALK inhibitor 0%, GAA inh 1%[15.4 µM], PKM2 activator -1% and aGlu spleen mod 4%.
For COc1ccc2nc(C)cc(Nc3ccc(Cl)c(Cl)c3)c2c1 the results were GAA glycogen -1%[76.3 µM].
Screening COc1ccccc1C1CC(=O)Oc2cc3c(cc21)OCO3 (centres undefined) returned aGlu spleen mod 6%[119 µM].
Screening CCc1cccc(CC)c1NC(=O)c1c(C)oc2ccc(O)c(CN3CCN(C)CC3)c12 returned GAA glycogen -5%[76.3 µM].
For Cc1ccccc1NC(=O)CSc1nnc(-c2ccco2)c(-c2ccco2)n1 the results were GAA glycogen inconclusive, GALK inhibitor 4%, GAA inh -9%, PKM2 activator 23% and aGlu spleen mod -8%.
For O=C(COc1cccc2cccnc12)N/N=C/c1ccccc1O the results were GAA glycogen 3%, GALK inhibitor 4%, PKM2 activator 6% and aGlu spleen mod 2%.
`COC(=O)c1ccccc1NS(=O)(=O)c1ccc2c(c1)oc(=O)n2C` gave GAA glycogen -2%[76.3 µM], GALK inhibitor -6% and PKM2 activator 11%.
Cc1ccc(C)n1-c1ccc(-c2nnc3n2CCCCC3)s1 was read as GAA glycogen 35µM*, GALK inhibitor 5%, GAA inh 2%, PKM2 activator 0% and aGlu spleen mod -3%.
Oc1ccccc1Nc1nc(NCc2ccccc2)c2ccccc2n1 was read as GAA glycogen 7.1µM*, GALK inhibitor 2%, GAA inh -13%, PKM2 activator 13% and aGlu spleen mod -1%.
For CCN(CC(=O)NCc1ccc(F)cc1)C(=O)/C=C/c1cccs1 the results were GAA glycogen -4%, GALK inhibitor 0%, GAA inh 2%, PKM2 activator -6% and aGlu spleen mod 5%.
`COc1ccc(N2C(=O)[C@@H]3[C@H](C2=O)[C@H]2C=CC=NN2[C@@H]3C(=O)Nc2ccc(Cl)cc2)cc1` gave GAA glycogen -17%, GALK inhibitor -1%, PKM2 activator 8.9µM* and aGlu spleen mod 1%.
